Laboratory results from PubChem BioAssay AID1159580 (chemical genetic matrix, 2015).
Values joined by “and” are separate entries in the source; they are usually repeats but may differ in a detail not shown here. Equal values may be shown once. About 2,000 (36%) of roughly 5,500 compounds were called active. Roughly 18% stayed inconclusive and do not appear here. Rule as the data show it: active = normalized growth mostly below about 0.91 (no sharp cut-off); inconclusive = no clear call, values can overlap the other calls; inactive = mostly above about 0.92. Some of the results follow.

Assay: chemical genetic growth profiling, strain panel (AID 1159580);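 also: tested at 20 µM; growth read once vehicle control cultures reached saturation at 30 °C; 1 = growth at the plate median or of vehicle wells; lower values mean less growth of the strain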
Conditions: S. cerevisiae deletion strains, growth OD

Measured: normalized growth

C=CC(C1=CC(=O)C(OC)=CC1=O)c1ccccc1 (configuration not stated)
active: locus YAL013W, strain DEP1, stronger effect = lower value 0.908 | locus YAL026C, strain drs2, stronger effect = lower value 0.853 | locus YAL030W, strain snc1, stronger effect = lower value 0.92 | locus YBL061C, strain skt5, stronger effect = lower value 0.847 | locus YBR009C, strain hhf1, stronger effect = lower value 0.728 | locus YBR023C, strain chs3, stronger effect = lower value 0.85 | locus YBR279W, strain paf1, stronger effect = lower value 0.858 | locus YCL011C, strain gbp2, stronger effect = lower value 0.843 | locus YCL016C, strain dcc1, stronger effect = lower value 0.845 | locus YCL061C, strain MRC1, stronger effect = lower value 0.911 | locus YDL035C, strain GPR1, stronger effect = lower value 0.825 | locus YDL192W, strain arf1, stronger effect = lower value 0.843 | locus YDR101C, strain arx1, stronger effect = lower value 0.854 | locus YDR137W, strain rgp1, stronger effect = lower value 0.616 | locus YDR159W, strain sac3, stronger effect = lower value 0.85 | locus YDR162C, strain NBP2, stronger effect = lower value 0.607 | locus YDR195W, strain ref2 1.32 [resistant] | locus YDR297W, strain sur2, stronger effect = lower value 0.913 | locus YDR318W, strain mcm21, stronger effect = lower value 0.83 | locus YDR388W, stronger effect = lower value 0.907 | locus YDR392W, strain spt3, stronger effect = lower value 0.233 | locus YDR502C, strain sam2, stronger effect = lower value 0.902 | locus YEL003W, strain gim4, stronger effect = lower value 0.823 | locus YER015W, strain faa2, stronger effect = lower value 0.815 | locus YER155C, strain BEM2 (second series), stronger effect = lower value 0.43 | locus YER167W, strain BCK2, stronger effect = lower value 0.747 | locus YGL086W, strain mad1, stronger effect = lower value 0.853 | locus YGL173C, strain kem1, stronger effect = lower value 0.855 | locus YGL240W, strain doc1, stronger effect = lower value 0.708 | locus YGR078C, strain PAC10, stronger effect = lower value 0.734 | locus YGR135W, strain pre9, stronger effect = lower value 0.864 | locus YGR229C, strain SMI1, stronger effect = lower value 0.692 | locus YHR027C, strain rpn1, stronger effect = lower value 0.92 | locus YHR030C, strain SLT2, stronger effect = lower value 0.895 and 0.797 | locus YHR079C, strain IRE1 (second series), stronger effect = lower value 0.908 | locus YHR079C, strain IRE1, stronger effect = lower value 0.824 | locus YHR129C, strain ARP1, stronger effect = lower value 0.88 | locus YHR142W, strain chs7, stronger effect = lower value 0.729 | locus YHR200W, strain rpn10, stronger effect = lower value 0.92 | locus YIL066C, strain RNR3, stronger effect = lower value 0.824 | locus YJL095W, strain BCK1 (second series), stronger effect = lower value 0.873 | locus YJL164C, strain tpk1, stronger effect = lower value 0.77 | locus YJL166W, strain qcr8, stronger effect = lower value 0.686 | locus YJL187C, strain SWE1, stronger effect = lower value 0.855 | locus YJR043C, strain POL32, stronger effect = lower value 0.768
0.852 (inactive) and 0.869 (active): locus YJL095W, strain BCK1, stronger effect = lower value
inactive: locus YAL021C, strain ccr4, stronger effect = lower value 1.04 | locus YBR021W, strain FUR4, stronger effect = lower value 0.922 | locus YBR171W, strain sec66, stronger effect = lower value 0.992 | locus YBR229C, strain ROT2, stronger effect = lower value 0.969 | locus YBR231C, strain swc5, stronger effect = lower value 0.947 | locus YCL029C, strain bik1, stronger effect = lower value 0.948 | locus YCL069W, strain vba3, stronger effect = lower value 0.954 | locus YCR088W, strain abp1, stronger effect = lower value 0.969 | locus YDL005C, strain med2, stronger effect = lower value 1 | locus YDL040C, strain nat1, stronger effect = lower value 1 | locus YDL074C, strain BRE1, stronger effect = lower value 0.781 | locus YDL101C, strain DUN1, stronger effect = lower value 0.94 | locus YDL134C, strain PPH21, stronger effect = lower value 0.944 | locus YDL185W, strain tfp1, stronger effect = lower value 0.948 | locus YDR001C, strain nth1, stronger effect = lower value 0.983 | locus YDR069C, strain doa4, stronger effect = lower value 0.982 | locus YDR150W, strain NUM1, stronger effect = lower value 0.972 | locus YDR334W, strain swr1, stronger effect = lower value 0.999 | locus YDR335W, strain msn5, stronger effect = lower value 0.968 | locus YEL037C, strain rad23, stronger effect = lower value 0.993 | locus YEL061C, strain CIN8 (second series), stronger effect = lower value 0.966 | locus YEL061C, strain CIN8, stronger effect = lower value 0.932 | locus YER016W, strain bim1, stronger effect = lower value 0.985 | locus YER110C, stronger effect = lower value 0.936 | locus YER111C, strain swi4, stronger effect = lower value 0.977 | locus YER155C, strain BEM2, stronger effect = lower value 0.956 | locus YFR010W, strain ubp6, stronger effect = lower value 0.979 | locus YGL078C, strain dbp3, stronger effect = lower value 0.998 | locus YGL167C, strain pmr1, stronger effect = lower value 0.973 | locus YGL227W, strain vid30, stronger effect = lower value 0.963 | locus YGL248W, strain PDE1, stronger effect = lower value 0.947 | locus YGL253W, strain hxk2, stronger effect = lower value 0.92 | locus YGR252W, strain gcn5, stronger effect = lower value 0.854 | locus YHR013C, strain ard1, stronger effect = lower value 0.876 | locus YHR094C, strain hxt1, stronger effect = lower value 0.956 | locus YIL073C, strain SPO22, stronger effect = lower value 0.723 | locus YIL125W, strain kgd1, stronger effect = lower value 0.963 | locus YIR030C, strain dcg1, stronger effect = lower value 0.929 | locus YJL092W, strain hpr5, stronger effect = lower value 0.95 | locus YJL115W, strain asf1, stronger effect = lower value 1 | locus YJL129C, strain trk1, stronger effect = lower value 0.947 | locus YJL134W, strain LCB3, stronger effect = lower value 0.96 | locus YJL154C, strain vps35, stronger effect = lower value 0.999 | locus YJL168C, strain set2, stronger effect = lower value 0.953 | locus YJL187C, strain SWE1 (second series), stronger effect = lower value 0.944 | locus YJR066W, strain TOR1, stronger effect = lower value 0.858
